LASV entry inh – blocks Lassa virus binding to or entry into cells | Lassa virus pseudotype entry inhibition, cell reporter | Potency, µM (top dose mostly 37.9 µM), hits mostly inhibitors | 300,000 tested, 1.2% active | AID 540256; calls by dose curve; tested in HEK293 cells; further: nearly all actives have a fitted effect of over 50% in size
Marburg entry inh – Marburg virus entry inhibition; 300,000 tested, 1.8% active; Potency, µM (titrated, usually from 37.8 µM), most hits filed as inhibitors; Marburg virus pseudotyped entry inhibition, cell reporter; calls by dose curve; tested in HEK293 cells
FMDV inh – blocks foot and mouth disease virus; 410,000 tested, 1.2% active; Potency, µM (top dose mostly 57.9 µM), actives largely listed as inhibitors; FMDV antiviral cell-based qHTS; AID 1159524; calls by dose curve; tested in HEK293T cells; further: read-out not given here; nearly all actives have a fitted effect of over 45% in size
HCV inh – blocks hepatitis C virus. Potency, µM (doses to about 41.8 µM), actives largely listed as inhibitors. Huh7.5.1 HCVcc-Cre infection, luciferase reporter, 44 h. 340,000 tested, 3.4% active; active means well fitted inhibition curve with a large enough effect; inconclusive means small, poorly fitted or top-dose-only effect, or another doubt; inactive means no such curve, though single readings can be large or run the other way
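Reporter virus HCVcc-Cre (~0.5 moi) infects cells exposed to compound; seeding density 1,000 cells/well with 4 h settling beforehand. Luminescence, 15 sec read, taken 44 h post-infection following a 15 min RT substrate incubation.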
HCMV antiviral – human cytomegalovirus inhibition | AID 1259415 | HFF cells, HCMV-luciferase reporter, 72 h; hits give low values | 410,000 tested, 4.5% active | activity change, negative = inhibition, % at 57.5 µM; in the data active means activity change below about -60%; inconclusive means no clear call, values can overlap the other calls; inactive means above about -39%
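Inhibition of viral replication was scored as loss of reporter luminescence in HFFs infected with HCMV-luciferase (MOI 1 PFU/cell) for 72 h; compounds tested at 2 doses, normalized to buffer and Salinomycin controls.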
A number is an active result. The list is not random: actives were taken first. Their share in the collection is about 7.9%.

Results for CCS(=O)(=O)c1nc(S(=O)(=O)c2ccc(Cl)cc2)c(NCCN2CCOCC2)s1 ?
LASV entry inh: inactive; Marburg entry inh: inactive; FMDV inh: inactive; HCV inh: inactive; HCMV antiviral: inactive

How did C=CCN1c2ccccc2[C@]23CCC(=O)N(CCOC)C2=NC(C(=O)OC)=C(C(=O)OC)[C@H]13 do in these assays?
LASV entry inh: inconclusive; Marburg entry inh: inactive

Results for Cc1ccc(CNC(=O)Cc2ccc(-c3ccccc3)cc2)cc1 ?
LASV entry inh: inactive; Marburg entry inh: inconclusive; FMDV inh: inactive; HCV inh: inactive; HCMV antiviral: inactive

Results for CN(c1ccccc1)S(=O)(=O)c1ccc(NC(=O)c2nc(S(C)(=O)=O)ncc2Cl)cc1 ?
LASV entry inh: inconclusive; Marburg entry inh: inconclusive; FMDV inh: 11µM; HCV inh: 10µM; HCMV antiviral: -111

What do the screens show for `COc1ccccc1-c1ccc2n(c1=O)C[C@@H]1[C@@H](CO)[C@H](C(=O)NCCCN(C)C)N(C(C)=O)[C@H]21`?
HCMV antiviral: inactive

Results for COc1cc(NC(=O)c2c(-c3ccccc3Cl)noc2C)c2ncccc2c1 ?
LASV entry inh: inconclusive; Marburg entry inh: inactive; FMDV inh: inactive; HCV inh: inconclusive; HCMV antiviral: inactive

How did COc1ccc(-c2oc3cc(O)c(OC)c(O)c3c(=O)c2OC)cc1O do in these assays?
LASV entry inh: inconclusive; Marburg entry inh: inconclusive; FMDV inh: inactive; HCV inh: inactive; HCMV antiviral: -62.4

What do the screens show for `O=C(N/N=C/c1c[nH]c2ccccc12)c1cc(-c2ccc3ccccc3c2)n[nH]1`?
LASV entry inh: inconclusive; Marburg entry inh: inconclusive; FMDV inh: inactive; HCV inh: 10µM; HCMV antiviral: inactive

Results for CC(=O)OC(C)(C)/C=C/C(=O)C(C)(O)C1C(O)CC2(C)C3CC=C4C(CC(O)C(=O)C4(C)C)C3(C)C(=O)CC12C (stereo unspecified) ?
LASV entry inh: 0.13µM; Marburg entry inh: inconclusive; FMDV inh: 32µM; HCV inh: inconclusive; HCMV antiviral: -98

Results for CC(C)(C)NC(=O)CSc1nc(Cc2ccccc2)nc2ccccc12 ?
FMDV inh: inactive; HCV inh: 13µM; HCMV antiviral: -67

How did O=C(COc1cc2oc(=O)c3c(c2cc1Cl)CCCC3)NCc1cccnc1 do in these assays?
LASV entry inh: inactive; Marburg entry inh: inconclusive; FMDV inh: inactive; HCV inh: inconclusive; HCMV antiviral: inconclusive

How did CN(Cc1cccc(-c2cccnc2)c1)C(=O)Oc1ccc([N+](=O)[O-])cc1 do in these assays?
FMDV inh: 35µM; HCMV antiviral: inactive

How did COc1ccc(CCn2c(=N)c(C(=O)NCC3CCCO3)cc3c(=O)n4ccccc4nc32)cc1OC (stereo unspecified) do in these assays?
FMDV inh: inactive; HCV inh: inactive; HCMV antiviral: -110

How did Cc1ncoc1C(=O)N1CCOc2ccc(CN3CCC(Oc4cccnc4)CC3)cc2C1 do in these assays?
FMDV inh: inactive

How did O=c1cc(/C=C/c2cccs2)[nH]c2ccccc12 do in these assays?
LASV entry inh: 6.5µM; Marburg entry inh: 4.1µM; FMDV inh: inconclusive; HCV inh: inconclusive; HCMV antiviral: -85

How did CCSc1nc(-c2ccc(OC)cc2)ccc1C#N do in these assays?
LASV entry inh: inactive; Marburg entry inh: inactive; FMDV inh: inactive; HCV inh: 10µM; HCMV antiviral: inactive

Results for CC(=O)c1ccc2c3c(cc(C)c2c1)CCCC3 ?
LASV entry inh: inactive; Marburg entry inh: inactive; FMDV inh: inactive; HCV inh: 11µM; HCMV antiviral: -66

What do the screens show for `COC(=O)c1cnc(Oc2ccc(NC(=O)NC(=O)c3c(OC)cccc3OC)cc2)cc1C(F)(F)F`?
LASV entry inh: inconclusive; Marburg entry inh: 1.58µM; FMDV inh: inactive; HCV inh: inactive; HCMV antiviral: -97.9

What do the screens show for `CCCN(CCC)C(=O)c1ccc2c(c1)S(=O)(=O)c1ccccc1C2=O`?
LASV entry inh: inactive; Marburg entry inh: inactive; FMDV inh: inactive; HCV inh: inactive; HCMV antiviral: inactive

What do the screens show for `CCCCC[C@@H]1[C@@H]2C(=C(OCC)C[C@@H]3C(=O)N(c4ccccc4)C(=O)[C@H]23)[C@H](c2ccccc2)N1S(=O)(=O)c1ccc(C)cc1`?
FMDV inh: inactive; HCMV antiviral: inactive

How did C=CC1=C(C)/C(=C/c2[nH]c(Cc3[nH]c(/C=C4\NC(=O)C(C)=C4C=C)c(C)c3CCC(=O)O)c(CCC(=O)O)c2C)NC1=O do in these assays?
FMDV inh: inactive

How did CCc1cccc(C)c1NC(=O)Cn1c(=O)n(-c2ccc(C)cc2)c(=O)c2c1cnn2C do in these assays?
LASV entry inh: inconclusive; Marburg entry inh: inactive; FMDV inh: inactive; HCMV antiviral: inactive

Results for O=C(Cc1ccc(-c2ccccc2)cc1)NCc1ccccc1 ?
LASV entry inh: inconclusive; Marburg entry inh: inactive; FMDV inh: inactive; HCV inh: inactive; HCMV antiviral: -83

How did Cc1cc(NCCC(C)C)n2nc(C)c(-c3ccccc3)c2n1 do in these assays?
LASV entry inh: inactive; Marburg entry inh: inconclusive; FMDV inh: inactive; HCV inh: 8.9µM; HCMV antiviral: inactive

Results for CC1(C)S[C@@H]2[C@H](NC(=O)[C@H](N)c3ccc(O)cc3)C(=O)N2[C@H]1C(=O)O ?
LASV entry inh: inactive; Marburg entry inh: inactive; FMDV inh: inactive; HCV inh: inconclusive; HCMV antiviral: inactive

What do the screens show for `COC(=O)N[C@H](CC(C)=O)c1ccc(Cl)cc1`?
Marburg entry inh: inactive

What do the screens show for `COc1ccc(CC2(CO)CCN(Cc3cnn(-c4ccccc4)c3)CC2)cc1`?
LASV entry inh: inactive; Marburg entry inh: inconclusive; FMDV inh: inconclusive; HCV inh: inconclusive; HCMV antiviral: inactive

What do the screens show for `Cc1onc(-c2ccccc2Cl)c1C(=O)Nc1cccc2cccnc12`?
LASV entry inh: inconclusive; Marburg entry inh: inconclusive; FMDV inh: inconclusive; HCV inh: 7.1µM; HCMV antiviral: -99

Results for Cc1ccc(-c2ccc(C#N)c(=O)n2CC(=O)N(C)C)cc1 ?
LASV entry inh: inactive; Marburg entry inh: inactive; FMDV inh: inactive; HCV inh: inactive; HCMV antiviral: -70

Results for CC(=O)c1cc(-c2ccc(F)cc2)n(CCC(=O)NC2CCCCC2)c1C ?
LASV entry inh: inactive; FMDV inh: inactive; HCMV antiviral: inactive

Results for NC(=O)c1nsc(C(=O)N(c2ccccc2)C(C(=O)NCc2ccc(F)cc2)c2ccc(O)cc2)c1N (stereo unspecified) ?
LASV entry inh: 2.2µM; Marburg entry inh: inconclusive; FMDV inh: inactive; HCV inh: inconclusive; HCMV antiviral: inactive

Results for CCc1nc(SC)ncc1C(=O)N1CCN(c2cc(Cl)ccc2C)CC1 ?
LASV entry inh: inactive; FMDV inh: inactive; HCMV antiviral: inactive

How did O=C(CSc1nnc(-c2ccc(Cl)cc2)o1)N1CCc2ccccc21 do in these assays?
LASV entry inh: inactive; Marburg entry inh: inactive; FMDV inh: inactive; HCMV antiviral: inactive

What do the screens show for `CC(=O)C1=C(C)N(CC#C[Si](C)(C)C)C(=O)N(C(C)=O)C1c1ccccc1` (stereo unspecified)?
LASV entry inh: inconclusive; Marburg entry inh: inactive

How did COc1cc(C(=O)NC2CCN(C)CC2)ccc1Nc1ncc2c(n1)N(C1CCCCC1)CCC(=O)N2C do in these assays?
FMDV inh: inactive; HCV inh: 1.8µM; HCMV antiviral: inconclusive

From PubChem
